Assay outcomes: PubChem, National Center for Advancing Translational Sciences (NCATS)
HepG2 viability: qHTS for Inhibitors of TGF-b: Cytotox Counterscreen; Potency, µM (top dose mostly 46.1 µM), for the others: top-dose activity change, negative = cytotoxicity, hits mostly cytotoxic; 410,000 tested, 0.76% active; AID 588856, 2011; HepG2 CAGA-GFP viability, ATP luminescence, 18 h
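HepG2 CAGA-GFP cells (1000/well, DMEM with 1% FBS) received compound, then TGF-beta at 500 pg/mL final, and were incubated 18 hours at 37 degrees C. Viability was read by CellTiter-Glo luminescence. Media-only wells were set as complete cell-killing and DMSO as no toxicity.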
DT40 TDP1 CPT: qHTS for Inhibitors of human tyrosyl-DNA phosphodiesterase 1 (TDP1): qHTS in cells in presence of CPT; 420,000 tested, 12% active; chicken DT40 Tdp1-/-;hTDP1 cells + 20 nM CPT, ATP luminescence, 48 h; Potency, µM (series often up to 46.2 µM), inactives show at the top dose activity change, negative = growth inhibition, most hits filed as inhibitors; note: % is set by controls: 0 for no effect and ±100 for the full control effect; nearly all actives have a fitted effect of over 55% in size
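Chicken DT40 Tdp1-/- cells complemented with human TDP1, 400 cells/well, exposed to compounds plus 20 nM camptothecin for at least 48 h at 37 C; viability read as ATP content by CellTiter-Glo luminescence.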
HT1080 IDH1KD tx: qHTS for induction of synthetic lethality in tumor cells producing 2HG: qHTS for the HT-1080-IDH1KD cell line; HT-1080 IDH1 knockdown viability, ATP luminescence, 48 h; 360,000 tested, 2% active; Potency, µM (highest dose often 46.1 µM), without a hit: at the top dose activity, negative = toxicity, actives largely listed as cytotoxic; AID 686971, 2013;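 note: 0% = DMSO wells and -100% = cell-free medium wells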
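CellTiter-Glo luminescence after 48 h compound exposure at 37 degrees C of IDH1-knockdown HT-1080 cells in 5% FBS RPMI. %Activity scaled between DMSO wells and cell-free media wells, with curves fitted and assigned curve classes.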
TDP1 cell noCPT: qHTS for Inhibitors of human tyrosyl-DNA phosphodiesterase 1 (TDP1): qHTS in cells in absence of CPT; DT40 Tdp1-/- hTDP1 cells, no CPT, ATP luminescence, 48 h; Potency, µM (highest dose often 46.2 µM), inactives show top-dose activity change, negative = growth inhibition, actives largely listed as inhibitors; 420,000 tested, 15% active; note: % is set by controls: 0 for no effect and ±100 for the full control effect; nearly all actives have a fitted effect of over 55% in size
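Cells were dispensed at 400 per well, compounds added by pin tool, plates incubated ≥48 hr at 37 °C, then CellTiter-Glo added for 30 min at room temperature before luminescence reading. Line: DT40 Tdp1-/- complemented with hTDP1; camptothecin omitted.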
TGFb SMAD3 inh: qHTS for Inhibitors of TGF-b; HepG2 CAGA-GFP TGF-b/SMAD3 reporter, GFP fluorescence, 18 h; TGF-beta stimulated, 500 pg/mL final; 410,000 tested, 1.2% active; AID 588855, 2011; Potency, µM (top dose mostly 46.1 µM), without a hit: top-dose activity, negative = inhibition, hits mostly inhibitors; note: % is set by controls: 0 for no effect and ±100 for the full control effect; nearly all actives have a fitted effect of over 65% in size
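Cell-based qHTS in HEPG2 carrying a CAGA-GFP Smad reporter; compounds added before 500 pg/mL final TGF-beta, 18 h incubation at 37 degrees C, GFP fluorescence quantified per cell by imaging cytometry.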
HT1080-NT tox: qHTS for induction of synthetic lethality in tumor cells producing 2HG: qHTS for the HT-1080-NT fibrosarcoma cell line. HT-1080-NT fibrosarcoma viability, CellTiter-Glo ATP luminescence, 48 h. Potency, µM (titrated, usually from 46.1 µM), without a hit: at the top dose activity, negative = less viability, usual class: cytotoxic. 360,000 tested, 1.6% active;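 note: NT is the 2HG producing partner of a matched IDH1 knockdown line; 0% = DMSO-treated cells and -100% = media-only wells without cells; nearly all actives have a fitted effect of over 55% in size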
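Compounds were tested in concentration-response format on HT-1080-NT cells for 48 hours at 37 degrees C. Cell viability came from CellTiter-Glo luminescence; curves were classified by r2, response magnitude and activity.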
Starred values were filed as active, the others as inactive; ? = inconclusive; · = no result shown. Sampled rows, rich in hits. Any-hit rate of the full collection: about 17%. Calls come from the whole dose curve; as a rule, active = well fitted curve in the direction sought with a large enough effect; inconclusive = small, poorly fitted or top-dose-only effect, or another doubt; inactive = no such curve, though single readings can be large; an effect the other way counts as inactive or inconclusive. Potency is the fitted concentration of half-maximal effect.

SMILES | HepG2 viability | DT40 TDP1 CPT | HT1080 IDH1KD tx | TDP1 cell noCPT | TGFb SMAD3 inh | HT1080-NT tox
O=C(/C=C/c1ccco1)NC(=S)Nc1cccc(-c2nc3ccccc3o2)c1 | 0% | 4.6µM* | 5.8µM* | 3.3µM* | ? | 5.2µM*
COc1cc(Br)ccc1C1CC(=O)C(C)C(c2ccc(Br)cc2OC)N1 (configuration not stated) | -27% | -1% | 0% | 2% | -9% | -1%
Cc1cccc(NC(=O)CSc2nc3n[nH]c(C)c3c(=N)n2-c2cccc(Cl)c2)c1 | -33% | 18µM* | · | 15µM* | ? | ·
Cc1ccccc1CN1C(=O)c2ccccc2S(=O)c2ccc(C(=O)NC3CCC(C)CC3)cc21 (configuration not stated) | 5% | ? | · | -29% | -3% | ·
Cc1ccc(/C=N/NC(=O)c2cccs2)cc1[N+](=O)[O-] | 2% | 12µM* | 16% | 16µM* | ? | 16%
COc1ccc(C(=O)NC2(C(F)(F)F)C(=O)N(Cc3ccco3)C3=C2C(=O)CC(C)(C)C3)cc1OC (configuration not stated) | -6% | -18% | 1% | ? | 11% | -11%
COc1ccc(-c2cc(C(F)(F)F)n3nc(C(=O)Nc4cc(C)on4)cc3n2)cc1OC | -25% | -20% | 6% | -29% | 0% | 4%
O=C(CCl)N1c2ccccc2SCC1c1ccccc1 (configuration not stated) | -104% | 2.6µM* | 5.8µM* | 3.3µM* | ? | 4.6µM*
O=c1c(-c2cccc(Cl)c2)nc2cncnc2n1Cc1ccc(F)cc1 | · | 1% | · | -21% | · | ·
Cc1cccc(C(=O)NC(=S)N2CCN(C(=S)NC(=O)c3cccc(C)c3)CC2)c1 | -20% | ? | -8% | ? | 8% | -7%
COc1cc(OC)cc(C(=O)NCC(=O)N2CC=C(c3ccccc3)CC2)c1 | 4% | 3.3µM* | 13µM* | 4.6µM* | -29% | 16µM*
O=C(Nc1ccccc1C(=O)N1CCCCCC1)c1ccc(Cl)cc1 | 7% | 5% | 0% | -1% | 2% | 8%
COC(=O)[C@]12CCCCC=C1N(Cc1ccc(Cl)cc1Cl)C(=O)[C@H](CC(=O)NCCC(C)C)C2 | · | ? | ? | 21µM* | · | ?
O=C(N/N=C/c1ccccn1)c1cc([N+](=O)[O-])cc([N+](=O)[O-])c1 | -52% | ? | -9% | 21µM* | 4.5µM* | -11%
COc1cccc(NC(=O)c2ccc3nc(C)sc3c2)c1 | 6% | 18µM* | 10% | ? | 14% | 15%
COc1ccc(C(=O)Nc2ccc(NC(=O)c3cccc(F)c3)cn2)cc1 | -29% | -20% | -3% | -5% | -22% | 1%
Cc1cc2c(cc1C)NC(CC(=O)Nc1ccccc1)C(=O)N2 (configuration not stated) | -94% | 16µM* | · | 26µM* | -1% | ·
C#CCOCCOCCOCCNc1nc(N2CCN(C(=O)CCCCCCCCCCNC(=O)Cn3cc(CCCCCN)nn3)CC2)nc(N2CCN(C(=O)CCCCCCCCCCNC(=O)[C@H](CO)n3cc(CCCCCN)nn3)CC2)n1 | -50% | ? | ? | ? | ? | -17%
CCN1C(=O)[C@H]2[C@@H](c3ccc(-c4ccc5c(c4)OCO5)c(OC)c3)N[C@@](C)(C(=O)OC)[C@H]2C1=O | -3% | ? | -8% | ? | 17% | ?
O=C(O)CCC(=O)c1cccc2ccccc12 | -1% | 12% | 2% | -14% | 0% | 3%
CCOC(=O)c1c(NC(=O)CSc2nnc(-c3c[nH]c4ccccc34)n2CCOC)sc2c1CCCC2 | -9% | 23µM* | -24% | 15µM* | -28% | ?
O=C(N=Nc1c(O)n(Cc2ccccc2)c2ccccc12)c1cc2ccccc2cc1O | -8% | ? | -3% | 15µM* | -4% | -6%
C[C@@H]1CN(C(=O)c2cc(COc3cccc(C(F)(F)F)c3)on2)C[C@H](C)O1 | -10% | ? | -2% | ? | 1% | 0%
COc1c(OC(C)=O)ccc(/C=C/c2ccc3cccc(OCc4ccccc4)c3n2)c1[N+](=O)[O-] | -8% | 15µM* | ? | 15µM* | ? | ?
Cc1ccccc1NC(=O)Nc1nc(CN)cs1 | -45% | 16µM* | ? | 23µM* | 0% | -13%
SMILES | HepG2 viability | DT40 TDP1 CPT | HT1080 IDH1KD tx | TDP1 cell noCPT | TGFb SMAD3 inh | HT1080-NT tox
CSCCC(NS(=O)(=O)c1ccc2c(c1)OCCO2)C(=O)NCCc1ccccn1 (configuration not stated) | -23% | -8% | 8% | -2% | 6% | 10%
O=C(Nc1ccc(Cl)c(Cl)c1)c1cc(S(=O)(=O)N2CCN(c3cccc(Cl)c3)CC2)ccc1F | -2% | ? | · | ? | ? | ·
CCOc1ccc(N(C)S(=O)(=O)c2ccc(C)c(C(=O)NCc3ccccc3OC)c2)cc1 | -16% | ? | -13% | ? | 0% | -5%
Cc1noc(C)c1-c1nccc(NC2CC2)n1 | · | 7% | · | 6% | · | ·
O=C(C[n+]1ccc(/C=C/c2ccccc2)cc1)c1ccc2c(c1)OCCO2 | -32% | ? | 16µM* | 9.2µM* | -17% | ?
COC(=O)[C@@]12C[C@@H](CC(=O)NCCCCc3ccccc3)C(=O)N(Cc3cccc4ccccc34)C1=CCC(C)(C)C2 | · | ? | -29% | 21µM* | · | ?
COc1ccc(-c2cn3c(n2)sc2cc(C(=O)NCCCN4CCCCC4)ccc23)cc1 | -94% | 1µM* | · | 0.73µM* | ? | ·
Cc1ccc(/C=C2\SC(N3CCN(C(c4ccccc4)c4ccccc4)CC3)=NC2=O)o1 | -9% | 15µM* | -20% | 12µM* | ? | -4%
O=C(CC[C@H]1O[C@@H](n2cnc3c(NC(=O)c4ccccc4)ncnc32)[C@H](O)[C@@H]1O)NCc1ccco1 | 1% | 10% | 10% | 1% | -6% | ?
COc1ccc(OC)c(S(=O)(=O)N2CCCC(N3CCN(c4ccccc4)CC3)C2)c1 (configuration not stated) | 4% | ? | -13% | 26µM* | 1% | 0%
CC1(C(=O)NS(=O)(=O)Cc2ccccc2)CCN1C(=O)Cc1ccc(-c2ccccc2)cc1 (configuration not stated) | 13% | 17% | 1% | -10% | 28% | 1%
